In PubChem BioAssay (Tox21):
Results filed as inconclusive are left out. A number with no mark means an inactive call. The source made the active and inactive calls. Calls come from the whole dose curve; as a rule, active = well fitted inhibition curve with a large enough effect in the signal ratio in the repeat runs (not every such curve was filed as active); inconclusive = weak or mixed curves, or effect the other way; inactive = no such curve, though single readings can be large or run the other way; the % refers to the signal ratio.

Each molecule was assayed against Vitamin D3 receptor (Homo sapiens) (UniProt P11473) (assay: qHTS assay to identify small molecule antagonists of the vitamin D receptor (VDR) signaling pathway (AID 743223)). Settings: VDR-UAS-bla HEK293T, beta-lactamase FRET ratio, 16 h; series mostly up to 61 µM; activity change, negative = inhibition: at the top concentration.
Chain of Vitamin D3 receptor (Homo sapiens) (P11473 whole entry, looked up): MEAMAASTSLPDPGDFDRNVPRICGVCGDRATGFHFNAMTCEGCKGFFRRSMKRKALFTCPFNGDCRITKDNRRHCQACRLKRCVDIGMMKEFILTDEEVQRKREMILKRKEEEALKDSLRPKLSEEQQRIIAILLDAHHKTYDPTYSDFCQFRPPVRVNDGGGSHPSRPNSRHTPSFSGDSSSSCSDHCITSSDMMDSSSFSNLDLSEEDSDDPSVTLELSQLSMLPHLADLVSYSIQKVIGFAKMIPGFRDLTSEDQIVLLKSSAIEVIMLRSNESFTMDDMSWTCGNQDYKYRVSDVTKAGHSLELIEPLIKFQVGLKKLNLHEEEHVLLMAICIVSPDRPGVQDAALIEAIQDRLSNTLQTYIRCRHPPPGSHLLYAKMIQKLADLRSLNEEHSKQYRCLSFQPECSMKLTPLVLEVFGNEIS
From the text: U.S. Tox21 Program National Center for Advancing Translational Sciences [NCATS] NIH Chemical Genomics Center [NCGC] U.S. Environmental Protection Agency [EPA] National Institutes of Environmental Health Sciences [NIEHS] National Toxicology Program [NTP] U.S. Food and Drug Administration [FDA] Tox21 Assay Overview: The vitamin D receptor (VDR), a member of nuclear hormone receptor superfamily, plays a critical role in calcium homeostasis and bone metabolism. It is also involved in cell differentiation and growth, and thrombogenicity.
Tox21 Assay Protocol Summary: VDR-bla cells were dispensed at 2,000 cells/5 uL of assay medium per well into black wall/clear-bottom 1536-well plates using a Multidrop Combi (Thermo Fisher Scientific, Waltham, MA) dispenser. After the assay plates were incubated at a 37C and 5% CO2 for 4 h, 23 nL of compounds dissolved in DMSO, positive controls or DMSO only was transferred to the assay plate by a Pintool station (Kalypsys, San Diego, CA), followed by addition of 1 uL of 1alpha, 25-Dihydroxy Vitamin D3 (3 nM, final concentration in the wells) using a Bioraptr Flying Reagent Dispenser (FRD) workstation (Beckman Coulter, Indianapolis, IN). The plates were incubated at 37C and 5% CO2 for 16 h, and then 1 uL of LiveBLAzerTM B/G FRET substrate was added using a Bioraptr FRD. The plates were incubated at room temperature for 2 h and fluorescence intensity was measured by an Envision plate reader (PerkinElmer, Shelton, CT).
% is set by controls: 0 for no effect and ±100 for the full control effect.

| SMILES | activity change, negative = inhibition | outcome |
| --- | --- | --- |
| Clc1cc(C(Cl)(Cl)Cl)cnc1Cl | 22.9% | – |
| C[C@]12CC[C@H]3[C@@H](CCC4=CC(=O)CC[C@@H]43)[C@@H]1CC[C@@H]2OC(=O)CCC1CCCCC1 | 2.66% | – |
| Clc1ccc(C2(Cn3cncn3)CC(Br)CO2)c(Cl)c1 (stereo not given) | 19.5% | – |
| O=Cc1ccc(Cl)cc1Cl | 5.21% [at 78.8 µM] | – |
| ClP(Cl)(Cl)(Cl)Cl | -3.39% [at 78.8 µM] | – |
| [O-][Cl+]O | 7.6% | – |
| CCOC(=O)COc1cc(-c2nn(C)c(OC(F)F)c2Cl)c(F)cc1Cl | 26.5% | – |
| Cl/C=C\C[N+]12CN3CN(CN(C3)C1)C2 | 8.67% | – |
| CC(C)(Cl)[N+](=O)[O-] | 2.21% [at 78.8 µM] | – |
| II | 1.8% | – |
| O=C(O)C(F)(F)C(F)(F)C(F)(F)C(F)(F)C(F)(F)C(F)(F)C(F)(F)C(F)(F)C(F)(F)C(F)(F)F | -1.47% | – |
| C=CCC1([C@H](C)CCC)C(=O)NC(=O)NC1=O | 5.87% | – |
| C=CC(=O)OCC(C)C | -0.915% | – |
| CC(=O)NC1CCSC1=O (stereo not given) | 1.57% | – |
| CCOP(=O)(OCC)O/C(=C/Cl)c1ccc(Cl)cc1Cl | -0.359% | – |
| CCC(Br)(CC)C(=O)NC(N)=O | -0.36% | – |
| ClCc1cccc(Cl)c1 | -10.1% | – |
| S=C=NCc1ccccc1 | 1.92% [at 78.8 µM] | – |
| Cl/C=C\Cl | 0.732% | – |
| Cn1sc(Cl)cc1=O | -0.353% | – |

| SMILES | activity change, negative = inhibition | outcome |
| --- | --- | --- |
| NNC(=O)c1cccnc1 | 3.37% [at 78.8 µM] | – |
| O=C(CBr)Nc1ccc(Cl)cc1C(=O)c1ccccc1F | 4.43% | – |
| CC1(C)CCC(Cc2ccc(Cl)cc2)C1(O)Cn1cncn1 (stereo not given) | -7.64% | – |
| O=Cc1ccc2c(c1)OCO2 | 3.34% | – |
| CCCCc1c(C)nc(NCC)nc1OS(=O)(=O)N(C)C | 12.2% | – |
| CCc1ccc(C(=O)NN(C(=O)c2cc(C)cc(C)c2)C(C)(C)C)cc1 | -12.3% | – |
| COC(=O)c1cncn1C(C)c1ccccc1 (stereo not given) | 6.7% | – |
| N#CCc1ccccc1 | -18.2% [at 78.8 µM] | – |
| CCOP(=O)(OCC)Oc1ccc([N+](=O)[O-])cc1 | -6.6% [at 78.8 µM] | – |
| CC1C(=O)C[C@]2(C(C)C)C[C@H]12 (stereo not given in full) | 3.91% | – |
| CCOP(=S)(OCC)Oc1nc(Cl)c(Cl)cc1Cl | – | inactive |
| C(=NC1CCCCC1)=NC1CCCCC1 | 3.91% | – |
| OC(c1ccc(Cl)cc1)(c1ccc(Cl)cc1)c1cccnc1 | -25.5% | – |
| Nc1nc(=S)[nH][nH]1 | -20.2% | – |
| ClCCCCBr | 14.3% [at 78.8 µM] | – |
| O=[Se]=O | -21.8% | – |
| O=NN1CCCCCC1 | -1.55% | – |
| CCOC(=O)CBr | -5.09% [at 78.8 µM] | – |
| COP(=S)(Oc1cc(Cl)c(Br)cc1Cl)c1ccccc1 (stereo not given) | 5.65% | – |
| CCOS(C)(=O)=O | 4.34% [at 78.8 µM] | – |
